Among all 5,500 compounds or so, about 2,000 (36%) were called active. About 18% were inconclusive and are not listed. The list shows a part of the results. Values without a mark were called inactive. Cut-off read from the data, not from the text of the source: active = normalized growth mostly below about 0.91 (no sharp cut-off); inconclusive = no clear call, values can overlap the other calls; inactive = mostly above about 0.92.
Assay: chemical genetic growth profiling, strain panel (AID 1159580);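 note: tested at 20 µM; growth read once vehicle control cultures reached saturation at 30 °C; 1 = growth at the plate median or of vehicle wells; lower values mean less growth of the strain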
Conditions: S. cerevisiae deletion strains, growth OD
[1] = locus YAR019C, strain CDC15, stronger effect = lower value
[2] = locus YBL105C, strain PKC1, stronger effect = lower value
[3] = locus YBR135W, strain CKS1, stronger effect = lower value
[4] = locus YBR136W, strain MEC1, stronger effect = lower value
[5] = locus YBR160W, strain CDC28, stronger effect = lower value
[6] = locus YDL017W, strain CDC7, stronger effect = lower value
[7] = locus YDL028C, strain MPS1, stronger effect = lower value
[8] = locus YDL101C, strain DUN1, stronger effect = lower value
[9] = locus YDL108W, strain KIN28, stronger effect = lower value
[10] = locus YDL132W, strain cdc53, stronger effect = lower value
[11] = locus YDL214C, strain PRR2, stronger effect = lower value
[12] = locus YDR052C, strain DBF4, stronger effect = lower value
[13] = locus YDR054C, strain cdc34, stronger effect = lower value
[14] = locus YDR226W, strain ADK1, stronger effect = lower value
[15] = locus YDR477W, strain SNF1, stronger effect = lower value
[16] = locus YER123W, strain YCK3, stronger effect = lower value
[17] = locus YER133W, strain GLC7, stronger effect = lower value
[18] = locus YFL009W, strain cdc4, stronger effect = lower value
[19] = locus YFL029C, strain CAK1, stronger effect = lower value
[20] = locus YFR003C, strain YPI1, stronger effect = lower value
[21] = locus YFR019W, strain FAB1, stronger effect = lower value
[22] = locus YFR028C, strain CDC14, stronger effect = lower value
[23] = locus YGR040W, strain KSS1, stronger effect = lower value
[24] = locus YGR052W, strain FMP48, stronger effect = lower value
[25] = locus YGR092W, strain DBF2, stronger effect = lower value
[26] = locus YHR030C, strain SLT2, stronger effect = lower value
[27] = locus YHR079C, strain IRE1, stronger effect = lower value
[28] = locus YHR082C, strain KSP1, stronger effect = lower value
[29] = locus YHR205W, strain SCH9, stronger effect = lower value
[30] = locus YIL147C, strain SLN1, stronger effect = lower value
[31] = locus YJL095W, strain BCK1, stronger effect = lower value
[32] = locus YJL128C, strain PBS2, stronger effect = lower value
[33] = locus YJL157C, strain FAR1, stronger effect = lower value
[34] = locus YJR016C, strain ILV3, stronger effect = lower value
[35] = locus YJR066W, strain TOR1 (second series), stronger effect = lower value
[36] = locus YJR066W, strain TOR1, stronger effect = lower value
[37] = locus YKL048C, strain ELM1, stronger effect = lower value
[38] = locus YKL067W, strain YNK1, stronger effect = lower value
[39] = locus YKL101W, strain HSL1, stronger effect = lower value
[40] = locus YKL193C, strain SDS22, stronger effect = lower value
[41] = locus YKL203C, strain TOR2, stronger effect = lower value
[42] = locus YLR113W, strain HOG1, stronger effect = lower value
[43] = locus YLR133W, strain CKI1, stronger effect = lower value
[44] = locus YLR403W, strain SFP1, stronger effect = lower value
[45] = locus YML070W, strain DAK1, stronger effect = lower value
[46] = locus YMR001C, strain CDC5, stronger effect = lower value
[47] = locus YMR205C, strain PFK2 (second series), stronger effect = lower value
[48] = locus YMR277W, strain FCP1, stronger effect = lower value
[49] = locus YNL006W, strain LST8, stronger effect = lower value
[50] = locus YNL020C, strain ARK1, stronger effect = lower value
[51] = locus YNL161W, strain CBK1, stronger effect = lower value
[52] = locus YNL183C, strain NPR1, stronger effect = lower value
[53] = locus YNL207W, strain RIO2, stronger effect = lower value
[54] = locus YNL222W, strain SSU72, stronger effect = lower value
[55] = locus YNL307C, strain MCK1 (second series), stronger effect = lower value
[56] = locus YOL078W, strain AVO1, stronger effect = lower value
[57] = locus YOL136C, strain PFK27, stronger effect = lower value
[58] = locus YOR061W, strain CKA2, stronger effect = lower value
[59] = locus YOR119C, strain RIO1, stronger effect = lower value
[60] = locus YOR231W, strain MKK1, stronger effect = lower value
[61] = locus YOR329C, strain SCD5, stronger effect = lower value
[62] = locus YPL031C, strain PHO85, stronger effect = lower value
[63] = locus YPL153C, strain RAD53, stronger effect = lower value
[64] = locus YPL204W, strain HRR25, stronger effect = lower value
[65] = locus YPL209C, strain IPL1, stronger effect = lower value
[66] = locus YPL256C, strain CLN2, stronger effect = lower value
[67] = locus YPR025C, strain CCL1, stronger effect = lower value
[68] = locus YPR106W, strain ISR1, stronger effect = lower value
[69] = locus YPR111W, strain DBF20, stronger effect = lower value
[70] = strain NNK1, stronger effect = lower value
[71] = strain TSCII, stronger effect = lower value

## O=S(=O)(Nc1cc(C(F)(F)F)cc(C(F)(F)F)c1)c1ccc(Cl)s1
[1]
  normalized growth: 0.927
[2]
  normalized growth: 0.921
[3]
  normalized growth: 0.93
[4]
  normalized growth: 0.922
[5]
  normalized growth: 0.923
[6]
  normalized growth: 0.925
[7]
  normalized growth: 0.928
[8]
  normalized growth: 0.942
[9]
  normalized growth: 0.939
[10]
  normalized growth: 0.925
[11]
  normalized growth: 0.818
[12]
  normalized growth: 0.891 (active)
[13]
  normalized growth: 0.926
[14]
  normalized growth: 0.914
[15]
  normalized growth: 0.808
[16]
  normalized growth: 0.622
[17]
  normalized growth: 0.83
[18]
  normalized growth: 0.92
[19]
  normalized growth: 0.928
[20]
  normalized growth: 0.927
[21]
  normalized growth: 0.772 (active)
[22]
  normalized growth: 0.927
[23]
  normalized growth: 0.835
[24]
  normalized growth: 0.619
[25]
  normalized growth: 0.369 (active)
[26]
  normalized growth: 0.246 (active)
[27]
  normalized growth: 0.51 (active)
[28]
  normalized growth: 0.48 (active)
[29]
  normalized growth: 0.808
[30]
  normalized growth: 0.927
[31]
  normalized growth: 0.605
[32]
  normalized growth: 0.906
[33]
  normalized growth: 0.802
[34]
  normalized growth: 0.921
[35]
  normalized growth: 0.856
[36]
  normalized growth: 0.668
[37]
  normalized growth: 0.701 (active)
[38]
  normalized growth: 0.841
[39]
  normalized growth: 0.685 (active)
[40]
  normalized growth: 0.933
[41]
  normalized growth: 0.786
[42]
  normalized growth: 0.55 (active)
[43]
  normalized growth: 0.772
[44]
  normalized growth: 0.837
[45]
  normalized growth: 0.718
[46]
  normalized growth: 0.93
[47]
  normalized growth: 0.852
[48]
  normalized growth: 0.931
[49]
  normalized growth: 0.941
[50]
  normalized growth: 0.726
[51]
  normalized growth: 0.927
[52]
  normalized growth: 0.568
[53]
  normalized growth: 0.914
[54]
  normalized growth: 0.934
[55]
  normalized growth: 0.645
[56]
  normalized growth: 0.923
[57]
  normalized growth: 0.67 (active)
[58]
  normalized growth: 0.836
[59]
  normalized growth: 0.838
[60]
  normalized growth: 0.558 (active)
[61]
  normalized growth: 0.927
[62]
  normalized growth: 0.706
[63]
  normalized growth: 0.617 (active)
[64]
  normalized growth: 0.628 (active)
[65]
  normalized growth: 0.927
[66]
  normalized growth: 0.475 (active)
[67]
  normalized growth: 0.929
[68]
  normalized growth: 0.934
[69]
  normalized growth: 0.923
[70]
  normalized growth: 0.919
[71]
  normalized growth: 0.917

## COC(=O)c1sccc1S(=O)(=O)Nc1cc(C(F)(F)F)cc(C(F)(F)F)c1
[1]
  normalized growth: 0.973
[2]
  normalized growth: 0.967
[3]
  normalized growth: 0.974
[4]
  normalized growth: 0.974
[5]
  normalized growth: 0.962
[6]
  normalized growth: 0.973
[7]
  normalized growth: 0.979
[8]
  normalized growth: 0.957
[9]
  normalized growth: 0.97
[10]
  normalized growth: 0.967
[11]
  normalized growth: 0.962
[12]
  normalized growth: 0.969
[13]
  normalized growth: 0.98
[14]
  normalized growth: 0.971
[15]
  normalized growth: 0.985
[16]
  normalized growth: 0.936
[17]
  normalized growth: 0.981
[18]
  normalized growth: 0.965
[19]
  normalized growth: 0.965
[20]
  normalized growth: 0.974
[21]
  normalized growth: 0.955
[22]
  normalized growth: 0.962
[23]
  normalized growth: 0.971
[24]
  normalized growth: 1.03
[25]
  normalized growth: 0.977
[26]
  normalized growth: 1.07
[27]
  normalized growth: 1.02
[28]
  normalized growth: 1.06
[29]
  normalized growth: 0.947
[30]
  normalized growth: 0.978
[31]
  normalized growth: 1.01
[32]
  normalized growth: 0.9
[33]
  normalized growth: 0.963
[34]
  normalized growth: 0.97
[35]
  normalized growth: 0.942
[36]
  normalized growth: 1.07
[37]
  normalized growth: 0.95
[38]
  normalized growth: 0.956
[39]
  normalized growth: 0.958
[40]
  normalized growth: 0.969
[41]
  normalized growth: 1.04
[42]
  normalized growth: 0.902
[43]
  normalized growth: 0.962
[44]
  normalized growth: 0.966
[45]
  normalized growth: 0.935
[46]
  normalized growth: 0.972
[47]
  normalized growth: 0.946
[48]
  normalized growth: 0.971
[49]
  normalized growth: 0.985
[50]
  normalized growth: 0.956
[51]
  normalized growth: 0.967
[52]
  normalized growth: 0.997
[53]
  normalized growth: 0.97
[54]
  normalized growth: 0.961
[55]
  normalized growth: 0.943
[56]
  normalized growth: 0.971
[57]
  normalized growth: 0.938
[58]
  normalized growth: 0.955
[59]
  normalized growth: 1.05
[60]
  normalized growth: 0.934
[61]
  normalized growth: 0.972
[62]
  normalized growth: 0.987
[63]
  normalized growth: 0.973
[64]
  normalized growth: 0.97
[65]
  normalized growth: 0.965
[66]
  normalized growth: 0.967
[67]
  normalized growth: 0.969
[68]
  normalized growth: 0.955
[69]
  normalized growth: 0.938
[70]
  normalized growth: 0.974
[71]
  normalized growth: 0.972

Source: PubChem BioAssay AID1159580 (chemical genetic matrix, 2015)
